Assay results as given in PubChem BioAssay (NCI).
This is part of a sample that, as a whole, favours compounds with a hit. Of some 83,000 tested, about 20% had one in any assay.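 Growth was measured after 48 h exposure to one concentration of compound in 96-well plates. Values under 10 count as active.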 Unmarked numbers belong to inactive results. The source made the active and inactive calls.

What was measured:
Assay in all cases: NCI-60 one-dose screen, 48 h (100 = growth as untreated, 0 = no growth, -100 = all killed)
Settings in all cases: 10 µM unless noted
DU-145 prostate = test system: DU-145 prostate
K-562 leukemia = test system: K-562 leukemia
MALME-3M melanoma = test system: MALME-3M melanoma
MDA-MB-231 breast = test system: MDA-MB-231 breast
RXF 393 renal = test system: RXF 393 renal
SF-268 CNS = test system: SF-268 CNS
SF-295 CNS = test system: SF-295 CNS
SF-539 CNS = test system: SF-539 CNS
UACC-257 melanoma = test system: UACC-257 melanoma
M14 melanoma = test system: M14 melanoma
HCT-15 colon = test system: HCT-15 colon
HT29 colon = test system: HT29 colon
SNB-75 CNS = test system: SNB-75 CNS
SNB-19 CNS = test system: SNB-19 CNS
U251 CNS = test system: U251 CNS
PC-3 prostate = test system: PC-3 prostate
SK-MEL-5 melanoma = test system: SK-MEL-5 melanoma
UACC-62 melanoma = test system: UACC-62 melanoma
LOX IMVI melanoma = test system: LOX IMVI melanoma
SK-MEL-28 melanoma = test system: SK-MEL-28 melanoma

| Structure (SMILES) | growth (DU-145 prostate) | growth (K-562 leukemia) | growth (MALME-3M melanoma) | growth (MDA-MB-231 breast) | growth (RXF 393 renal) | growth (SF-268 CNS) | growth (SF-295 CNS) | growth (SF-539 CNS) | growth (UACC-257 melanoma) | growth (M14 melanoma) | growth (HCT-15 colon) | growth (HT29 colon) | growth (SNB-75 CNS) | growth (SNB-19 CNS) | growth (U251 CNS) | growth (PC-3 prostate) | growth (SK-MEL-5 melanoma) | growth (UACC-62 melanoma) | growth (LOX IMVI melanoma) | growth (SK-MEL-28 melanoma) [%] |
| --- | --- | --- | --- | --- | --- | --- | --- | --- | --- | --- | --- | --- | --- | --- | --- | --- | --- | --- | --- | --- |
| O=C(/C=C/c1cccc([N+](=O)[O-])c1)c1ccc(Nc2nc(N3CCCCC3)nc(N3CCCCC3)n2)cc1 | 98.7% | 97.7% | 118% | 103% | 100% | 97.5% | 93.2% | 99.6% | 97.4% | 98% | 87.6% | 88.6% | 101% | 100% | 95.2% | 89.3% | 97.6% | 91% | 92.9% |  |
| COc1ccc(NC(=O)/C=C/c2ccc(Cl)c(Cl)c2)cn1 | 96.7% | 58% | 92% | 95% | 89.4% | 95.7% | 84.5% | 98.2% | 79.9% | 95.9% | 51.6% | 93.5% | 102% | 91.2% | 87.4% | 74.3% | 71.4% | 77.6% | 93.6% |  |
| Cc1ccc2oc(=O)cc(-c3nc4ccc([N+](=O)[O-])cc4[nH]3)c2c1 | 76.4% | 48.7% | 62.9% | 64.2% | 46.7% | 62.1% | 49.3% | 54% | 62.2% | 64.4% | 59.4% | 70.9% | 70.1% | 61.4% | 41.9% | 48.9% | 28.9% | 39.5% | 67.7% | 63.7 |
| COc1ccc(/C=C2\N=C(c3cccnc3)N(c3ccccc3)NC2=O)cc1 | 104% | 107% | 97.4% | 92.1% | 89.9% | 91.9% | 95.2% | 103% | 102% | 92.8% | 95.1% | 107% | 80.6% | 96.8% | 106% | 74.2% | 98.7% | 95.4% | 92.7% | 129 |
| O=C1/C(=C\c2cccn2Cc2ccc(F)cc2)c2ccccc2N1c1c(Cl)cccc1Cl | 91.2% | 70.8% | 87.6% | 75% | 81.5% | 79.9% | 81.9% | 87.5% | 90.3% | 94.9% | 56.2% | 81.5% | 68.4% | 81.3% | 75.7% | 52% | 57.7% | 62% | 91.1% | 87.4 |
| COc1cc(C)c2c(=O)c3c(oc2c1)C(=O)c1c(O)c(OC)cc(O)c1C3=O | 26.8% | -23.8% (active) | -23.8% (active) | -0.877% (active) | 13.1% | 21.5% | 25.7% | 5.8% (active) | 54% | 19.3% | 5.54% (active) | 68.1% | -13.2% (active) | 20.2% | 10.8% | -8.33% (active) | -43.8% (active) | 22.5% | 3.56% (active) |  |
| COc1cc2nccc(Oc3ccc(NC(=O)C4(C(=O)Nc5ccc(F)cc5)CC4)cc3)c2cc1OC(=O)c1ccc(N)cc1 | 45.3% | -20.9% (active) | 26% | -1.25% (active) | -10.4% (active) | 29.4% | -74.6% (active) | -1.2% (active) | 33.5% | 10.8% | 25.9% | 1.03% (active) | -34.6% (active) | 37.6% | 7.81% (active) | 25.4% | 34% | 40.1% | -51.4% (active) |  |
| COc1ccc2[nH]cc(/C=C3\C(=O)Nc4ccccc43)c2c1 | 47.1% | 3.31% (active) | 57.5% | 38.9% | 33.3% | 62.5% | 45.5% | 25.8% | 28.2% | 11% | 23.9% | 10.7% | 8.46% (active) | 73% | 38.8% | 45.3% | 39.5% | 26% | 21.1% |  |
| COc1cccc(CC(C)=C(c2ccc(OCCCN(C)C)cc2)c2ccc(OCCCN(C)C)cc2)c1 | -94.4% (active) | -67.5% (active) | -87% (active) | -82.2% (active) | -89.5% (active) | -81.8% (active) | -68.2% (active) | -91.6% (active) | -82.3% (active) | -80% (active) | -78.4% (active) | -81.5% (active) | -94.9% (active) | -72.1% (active) | -94.8% (active) | -89.4% (active) | -95.3% (active) | -84.7% (active) | -79.6% (active) |  |
| Cc1cc(C)cc(NC(=O)Cn2nncc2CN2C(=O)CSC2=O)c1 | 109% | 101% | 100% | 97.5% | 113% | 101% | 103% | 94.7% | 97.3% | 106% | 99.4% | 108% | 95.1% | 100% | 102% | 100% | 103% | 94% | 91.3% |  |
| COc1ccc([C@@H]2[C@@H](Oc3ccccc3)C(=O)N2c2cc(OC)c(OC)c(OC)c2)cc1F | 9.48% (active) | 4.73% (active) | 65.5% | 12.4% | 3.39% (active) | 25.3% | 3.68% (active) | -21.1% (active) | 57.3% | 5.14% (active) | 12.7% | -6.94% (active) | 61.4% | 19.9% | 4.18% (active) | 20.7% | -15.1% (active) | 0.0629% (active) | 14% | 48.9 |
| CC(C)c1ccc(Cn2ccc3c4c(N)nc(NC5CC5)nc4ccc32)cc1 | -89.5% (active) | -69.7% (active) | -91.6% (active) | -89.6% (active) | -90.9% (active) | -77.6% (active) | -82.8% (active) | -91.5% (active) | -77.8% (active) | -86.2% (active) | -80.6% (active) | -76.2% (active) | -94.4% (active) | -85.1% (active) | -95.1% (active) | -82% (active) | -96.1% (active) | -93.1% (active) | -90.2% (active) |  |
| c1ccc2c(Cc3csc4ccccc34)csc2c1 | 110% | 23.8% | 81.9% | 94.9% | 83.6% | 104% | 69.2% | 91.4% | 93.5% | 67.7% | 76.1% | 76.2% | 66.9% | 90.4% | 81.9% | 85.2% | 91% | 86.4% | 84.3% | 82.9 |
| CC(=O)OC1Oc2ccccc2-c2oc3nc(=N)n(C)c-3cc21 (stereo unspecified) | 191% | 94.9% | 119% | 112% | 144% | 251% | 125% | 102% | 113% | 98.7% | 104% | 109% | 112% | 106% | 113% | 97.4% | 108% | 106% | 103% | 122 |
| Nc1nc(N)c2c(n1)NC(c1sc(Cl)nc1Cl)CC(c1ccccc1)=N2 (stereo unspecified) | 75.1% | 17.5% | 26.8% | 47.8% | 43.8% | 53.6% | 35.2% | 35.4% | 68.6% | 26.2% | 27.9% | 12.6% | 30.1% | 61.7% | 33.3% | 59.5% | 33.5% | 45.7% | 41.5% | 62.3 |
| Cc1[nH]nc2ccc3nc(-c4ccc5[nH]ncc5c4)c4c(c3c12)CCCC4 | 33.9% | 14.3% | 7.88% (active) | 42.6% | 9.13% (active) | 33.8% | 31.1% | 18.7% | 50.6% | 18.9% | 16.2% | 22.1% | 6.45% (active) | 35.8% | 26.4% | 26.5% | 10.4% | 10.1% | 29.6% |  |
